Assay results as given in PubChem BioAssay (NCI).
About 83,000 compounds went through this panel and 20% of them were active in at least one assay; those are over-represented in the sample as a whole.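 Results are percent growth after 48 hours of single-concentration exposure. 100 means growth as in untreated cells, lower positive values show inhibition; negative values down to -100 show cell death.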 Unmarked numbers belong to inactive results. Active and inactive are the calls of the source. How the source made its calls: active means growth percent below 10; inactive means the rest.

The molecules below were run on SNB-19 CNS (assay: NCI-60 one-dose screen, 48 h (100 = growth as untreated, 0 = no growth, -100 = all killed)). Conditions: 10 µM unless noted.

SMILES | growth
CC(C)(C)N1CCC1CN (configuration not stated) | 101%
C=C1C(=O)O[C@H]2[C@H]1CC/C(COC(=O)c1cc3cc(OC)ccc3[nH]1)=C\CC[C@@]1(C)O[C@@H]21 | -64.3% (active)
CC[C@]1(O)C[C@@H]2CN(CCc3c([nH]c4ccccc34)[C@@](C(=O)OC)(c3cc4c(cc3OC)N(C)[C@H]3[C@@](O)(C(N)=O)[C@H](O)[C@]5(CC)[C@@H]6C[C@@H]6CN6CC[C@]43[C@@H]65)C2)C1 | 30.9%
Cc1nn(-c2ccc(F)cc2)c2ncnc(Nc3ccc(NC(=O)Nc4ccc(Cl)c(C(F)(F)F)c4)cc3)c12 | 23.7%
O=C(N/N=C/c1ccccc1O)c1ccccc1Nc1ccnc(C(F)(F)F)c1 | 21.8%
CC(=O)O[C@H]1[C@@H]2OC(=O)C(CSc3ccccc3)[C@@H]2C[C@H]2O[C@]2(C)CC/C=C(\C)CCC[C@@H]1C (some centres not stated) | 68%
C#CCOc1ccc2ncnc(N3CCC(NC(=O)CCl)CC3)c2c1 | 77.9% [8.25 µM]
CCC(=O)c1ccc(Cl)s1 | 102%
O=C1CC[C@H](c2ccc(O)c3c2C(=O)[C@@H]2O[C@@H]2C3=O)c2cccc(O)c21 | 92%
COc1ccc(S(=O)(=O)N2CC3(COC3)C2)cc1NC(=O)c1[nH]c(C)c2c1CCCCC2=O | 54.9%
O=C1/C(=C/c2ccc3c(c2)OCO3)SC(=S)N1CCc1ccc(O)cc1 | 95.5%
Oc1ccccc1-c1nnc(CNc2ccc(Cl)cc2)o1 | 41.9%
